{"source": "PubChem BioAssay (Tox21)", "note": "Unmarked numbers belong to inactive results. Activity calls are given as the source filed them. % is scaled to controls: 0 for no effect and ±100 for the full control effect; potency is read from the fitted curve at half-maximal effect.", "data": [{"target": "Glucocorticoid receptor (Homo sapiens) (UniProt P04150)", "sequence (P04150 whole entry, looked up)": "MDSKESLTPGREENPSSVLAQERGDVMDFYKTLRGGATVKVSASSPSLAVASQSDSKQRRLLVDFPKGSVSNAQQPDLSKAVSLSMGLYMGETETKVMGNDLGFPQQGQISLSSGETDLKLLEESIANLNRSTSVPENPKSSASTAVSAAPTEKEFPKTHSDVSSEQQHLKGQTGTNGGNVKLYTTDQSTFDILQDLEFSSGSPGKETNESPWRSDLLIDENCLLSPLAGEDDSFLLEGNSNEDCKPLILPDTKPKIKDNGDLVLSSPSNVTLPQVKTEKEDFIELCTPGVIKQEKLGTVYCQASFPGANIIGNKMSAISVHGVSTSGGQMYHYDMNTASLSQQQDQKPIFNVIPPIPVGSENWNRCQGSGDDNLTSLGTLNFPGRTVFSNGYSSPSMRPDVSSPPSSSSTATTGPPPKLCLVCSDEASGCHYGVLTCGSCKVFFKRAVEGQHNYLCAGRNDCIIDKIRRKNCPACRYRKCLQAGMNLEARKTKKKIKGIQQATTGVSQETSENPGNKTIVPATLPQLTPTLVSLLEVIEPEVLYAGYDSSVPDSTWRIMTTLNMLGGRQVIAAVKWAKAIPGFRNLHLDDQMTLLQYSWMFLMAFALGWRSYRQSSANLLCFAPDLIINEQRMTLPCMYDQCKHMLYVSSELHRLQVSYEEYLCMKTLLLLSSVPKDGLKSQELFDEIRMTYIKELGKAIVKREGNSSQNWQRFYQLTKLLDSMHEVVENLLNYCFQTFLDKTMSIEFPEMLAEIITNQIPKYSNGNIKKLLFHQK", "assay": "qHTS assay to identify small molecule agonists of the glucocorticoid receptor (GR) signaling pathway (AID 720691; active = well fitted activation curve with a large enough effect in the signal ratio in the repeat runs, not every such curve was filed as active; inconclusive = weak or mixed curves, or effect the other way; inactive = no such curve, though single readings can be large or run the other way; the % refers to the signal ratio)", "conditions": "GR-bla HeLa, beta-lactamase reporter ratio, 18 h; series mostly up to 62.4 µM; activation: at the top concentration", "how_it_was_run": "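Fluorescence intensity from LiveBLAzer B/G FRET substrate (2 h, room temperature) reports beta-lactamase expression driven by the glucocorticoid response element in GR-bla HeLa cells after 18 h compound exposure at 37 C.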", "values": [{"smiles": "N[C@@H](Cc1cc(I)c(O)c(I)c1)C(=O)O", "activation": "2.76%"}, {"smiles": "CCCCCCCC/C=C\\CCCCCCCC(=O)OCCO", "activation": "0.592% [at 79.2 µM]"}, {"smiles": "CC(=O)C(C)=O", "activation": "-2.24% [at 79.2 µM]"}, {"smiles": "O=C(O)c1ccc(O)cc1O", "activation": "-1.34% [at 79.2 µM]"}, {"smiles": "CCN(CC)CCOC(=O)C(c1ccccc1)c1ccccc1", "activation": "0.154%"}, {"smiles": "Cc1cccc2sc(N)nc12", "activation": "-11.4% [at 79.2 µM]"}, {"smiles": "CC(=O)OCC(=O)[C@@]1(OC(C)=O)[C@@H](C)C[C@H]2[C@@H]3C[C@H](F)C4=CC(=O)C=C[C@]4(C)[C@@]3(F)[C@@H](O)C[C@@]21C", "Potency": "0.0379 µM [inconclusive] (active)"}, {"smiles": "COc1ccc(C(=O)NCc2ccc(OCCN(C)C)cc2)cc1OC", "activation": "1.62%"}, {"smiles": "COc1ccc(N)c([N+](=O)[O-])c1", "activation": "6.34%"}, {"smiles": "CC(=O)N[C@@H](Cc1ccc(O)cc1)C(=O)O", "activation": "0.135%"}, {"smiles": "Cc1cn([C@H]2C[C@H](F)[C@@H](CO)O2)c(=O)[nH]c1=O", "activation": "-0.193%"}, {"smiles": "C1=CCC2CC=CC2C1", "note": "(centres undefined)", "activation": "-0.955%"}, {"smiles": "c1ccc(CNc2ncnc3c2ncn3C2CCCCO2)cc1", "note": "(centres undefined)", "activation": "-1.71%"}, {"smiles": "CCCCCc1ccco1", "activation": "-0.29%"}, {"smiles": "c1ccc(CCCc2ccncc2)cc1", "activation": "7.4%"}, {"smiles": "CC(C)(C(=O)c1cccnc1)c1cccnc1", "activation": "1.23% [at 29.2 µM]"}, {"smiles": "SCCc1cnccn1", "activation": "4.36%"}, {"smiles": "O=C1NC(=O)c2cccc3cccc1c23", "activation": "-2.14%"}, {"smiles": "CC1CCCC(=O)C1=O", "note": "(centres undefined)", "activation": "1.27%"}, {"smiles": "CCC1CCC(CCC(=O)O)C1", "note": "(centres undefined)", "activation": "-9.6% [at 79.2 µM]"}, {"smiles": "BrC(Br)C(Br)Br", "activation": "-1.83%"}, {"smiles": "O=c1[nH]c2cc(C(F)(F)F)c(N3CCOCC3)cc2n(CP(=O)(O)O)c1=O", "activation": "0.341%"}, {"smiles": "Cc1c(C2(c3cc(Br)c(O)c(Br)c3C)OS(=O)(=O)c3ccccc32)cc(Br)c(O)c1Br", "activation": "-7.03%"}, {"smiles": "CCCCCC", "activation": "0.0777%"}, {"smiles": "O=C(O)c1cccc(C[C@@H]2COc3ccc(OCc4nc5cc(F)ccc5s4)cc3[C@@H]2O)c1", "activation": "0.227%"}, {"smiles": "COC(OC)OC", "activation": "1.37%"}, {"smiles": "O=C(O)CCC(=O)OC[C@@H](NC(=O)C(Cl)Cl)[C@H](O)c1ccc([N+](=O)[O-])cc1", "activation": "1.41%"}, {"smiles": "CCCOC(=O)c1c(Cl)c(Cl)c(Cl)c(Cl)c1C(=O)OCCC", "activation": "-0.167%"}]}, {"target": "Glucocorticoid receptor (Homo sapiens) (UniProt P04150)", "assay": "qHTS assay to identify small molecule antagonists of the glucocorticoid receptor (GR) signaling pathway (AID 720692; active = well fitted inhibition curve with a large enough effect in the signal ratio in the repeat runs, not every such curve was filed as active; inconclusive = weak or mixed curves, or effect the other way; inactive = no such curve, though single readings can be large or run the other way; the % refers to the signal ratio)", "conditions": "GR-bla HeLa, beta-lactamase FRET ratio, dexamethasone-stimulated, 18 h; series mostly up to 58.5 µM; activity change, negative = inhibition: at the top concentration", "how_it_was_run": "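HeLa GR-bla cells; cmpd + dex 5 nM final, 18 h 37 C; LiveBLAzer B/G FRET substrate 2 h RT; fluorescence intensity read. Antagonist mode, qHTS.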", "values": [{"smiles": "N[C@@H](Cc1cc(I)c(O)c(I)c1)C(=O)O", "activity change, negative = inhibition": "5.98%"}, {"smiles": "CCCCCCCC/C=C\\CCCCCCCC(=O)OCCO", "Potency": "57.8 µM (active)"}, {"smiles": "CC(=O)C(C)=O", "activity change, negative = inhibition": "-13.5% [at 78.9 µM]"}, {"smiles": "CCN(CC)CCOC(=O)C(c1ccccc1)c1ccccc1", "activity change, negative = inhibition": "8.93%"}, {"smiles": "Cc1cccc2sc(N)nc12", "activity change, negative = inhibition": "-20.8% [at 78.9 µM]"}, {"smiles": "COc1ccc(C(=O)NCc2ccc(OCCN(C)C)cc2)cc1OC", "activity change, negative = inhibition": "21.9%"}, {"smiles": "COc1ccc(N)c([N+](=O)[O-])c1", "activity change, negative = inhibition": "20.3%"}, {"smiles": "CC(=O)N[C@@H](Cc1ccc(O)cc1)C(=O)O", "activity change, negative = inhibition": "-6.23%"}, {"smiles": "Cc1cn([C@H]2C[C@H](F)[C@@H](CO)O2)c(=O)[nH]c1=O", "activity change, negative = inhibition": "-13.7%"}, {"smiles": "C1=CCC2CC=CC2C1", "note": "(centres undefined)", "activity change, negative = inhibition": "4.27%"}, {"smiles": "c1ccc(CNc2ncnc3c2ncn3C2CCCCO2)cc1", "note": "(centres undefined)", "activity change, negative = inhibition": "24.3%"}, {"smiles": "CCCCCc1ccco1", "Potency": "31.9 µM (active)"}, {"smiles": "CC(C)(C(=O)c1cccnc1)c1cccnc1", "activity change, negative = inhibition": "1.72% [at 27 µM]"}, {"smiles": "O=C1NC(=O)c2cccc3cccc1c23", "activity change, negative = inhibition": "-1.82%"}, {"smiles": "CC1CCCC(=O)C1=O", "note": "(centres undefined)", "activity change, negative = inhibition": "-0.205%"}, {"smiles": "BrC(Br)C(Br)Br", "activity change, negative = inhibition": "4.54%"}, {"smiles": "O=c1[nH]c2cc(C(F)(F)F)c(N3CCOCC3)cc2n(CP(=O)(O)O)c1=O", "activity change, negative = inhibition": "8.52%"}, {"smiles": "CCCCCC", "activity change, negative = inhibition": "-14.4%"}, {"smiles": "COC(OC)OC", "activity change, negative = inhibition": "3.63%"}, {"smiles": "O=C(O)CCC(=O)OC[C@@H](NC(=O)C(Cl)Cl)[C@H](O)c1ccc([N+](=O)[O-])cc1", "activity change, negative = inhibition": "1.08%"}, {"smiles": "CCCOC(=O)c1c(Cl)c(Cl)c(Cl)c(Cl)c1C(=O)OCCC", "activity change, negative = inhibition": "-21.8%"}]}]}
